From PubChem BioAssay AID1159580 (chemical genetic matrix, 2015)
The campaign covered roughly 5,500 compounds. About 2,000 (36%) were called active. Roughly 18% stayed inconclusive and do not appear here. Rule as the data show it: active = normalized growth mostly below about 0.91 (no sharp cut-off); inconclusive = no clear call, values can overlap the other calls; inactive = mostly above about 0.92. The list shows a part of the results.

Assay: chemical genetic growth profiling, strain panel (AID 1159580);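 also: tested at 20 µM; growth read once vehicle control cultures reached saturation at 30 °C; 1 = growth at the plate median or of vehicle wells; lower values mean less growth of the strain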
Settings: S. cerevisiae deletion strains, growth OD

Measured: normalized growth

CC(=O)OC[C@H]1O[C@@H](Oc2cc(OC(C)=O)c3c(=O)cc(-c4ccc(OC(C)=O)cc4)oc3c2)[C@H](OC(C)=O)[C@@H](OC(C)=O)[C@@H]1OC(C)=O
inactive: locus YAL021C, strain ccr4, hits give low values 1.04 | locus YAL026C, strain drs2, hits give low values 1 | locus YAL030W, strain snc1, hits give low values 1.01 | locus YBL061C, strain skt5, hits give low values 0.981 | locus YBR009C, strain hhf1, hits give low values 0.998 | locus YBR023C, strain chs3, hits give low values 0.999 | locus YBR171W, strain sec66, hits give low values 0.981 | locus YBR231C, strain swc5, hits give low values 0.955 | locus YBR279W, strain paf1, hits give low values 0.997 | locus YCL011C, strain gbp2, hits give low values 1 | locus YCL016C, strain dcc1, hits give low values 1.06 | locus YCL069W, strain vba3, hits give low values 0.979 | locus YCR088W, strain abp1, hits give low values 0.989 | locus YDL005C, strain med2, hits give low values 0.977 | locus YDL040C, strain nat1, hits give low values 1.02 | locus YDR001C, strain nth1, hits give low values 1 | locus YDR069C, strain doa4, hits give low values 0.953 | locus YDR137W, strain rgp1, hits give low values 1.09 | locus YDR159W, strain sac3, hits give low values 0.963 | locus YDR195W, strain ref2 0.936 | locus YDR297W, strain sur2, hits give low values 0.988 | locus YDR334W, strain swr1, hits give low values 0.979 | locus YDR335W, strain msn5, hits give low values 0.989 | locus YDR392W, strain spt3, hits give low values 0.966 | locus YEL003W, strain gim4, hits give low values 0.979 | locus YEL037C, strain rad23, hits give low values 0.986 | locus YEL061C, strain CIN8 (second series), hits give low values 0.999 | locus YER015W, strain faa2, hits give low values 1 | locus YER016W, strain bim1, hits give low values 1.02 | locus YER111C, strain swi4, hits give low values 1.03 | locus YER155C, strain BEM2 (second series), hits give low values 0.985 | locus YFR010W, strain ubp6, hits give low values 0.975 | locus YGL167C, strain pmr1, hits give low values 0.992 | locus YGL173C, strain kem1, hits give low values 0.973 | locus YGL227W, strain vid30, hits give low values 0.995 | locus YGL240W, strain doc1, hits give low values 0.983 | locus YGL253W, strain hxk2, hits give low values 0.968 | locus YHR013C, strain ard1, hits give low values 1.01 | locus YHR027C, strain rpn1, hits give low values 1.01 | locus YHR142W, strain chs7, hits give low values 1.02 | locus YJL092W, strain hpr5, hits give low values 0.995 | locus YJL095W, strain BCK1 (second series), hits give low values 1.04 | locus YJL115W, strain asf1, hits give low values 0.98 | locus YJL129C, strain trk1, hits give low values 0.984 | locus YJL154C, strain vps35, hits give low values 0.98 | locus YJL164C, strain tpk1, hits give low values 1.02 | locus YJL166W, strain qcr8, hits give low values 0.989 | locus YJL187C, strain SWE1, hits give low values 1 | locus YKL160W, strain elf1, hits give low values 1.02 | locus YKR026C, strain gcn3, hits give low values 0.977 | locus YKR091W, strain srl3, hits give low values 0.999 | locus YLL001W, strain dnm1, hits give low values 0.947 | locus YLL026W, hits give low values 0.99 | locus YLL041C, strain sdh2, hits give low values 0.991 | locus YLR027C, strain aat2, hits give low values 0.981 | locus YLR221C, strain rsa3, hits give low values 0.971 | locus YLR258W, strain gsy2, hits give low values 1.01 | locus YLR262C, strain YPT6 (second series), hits give low values 0.998 | locus YLR320W, strain mms22, hits give low values 0.993 | locus YLR342W, strain FKS1, hits give low values 0.985 | locus YLR357W, strain rsc2, hits give low values 0.967 | locus YLR370C, strain arc18, hits give low values 0.981 | locus YLR384C, strain iki3, hits give low values 0.965 | locus YML120C, strain ndi1, hits give low values 0.998 | locus YMR058W, strain fet3, hits give low values 0.994 | locus YMR125W, strain sto1, hits give low values 1 | locus YMR129W, hits give low values 0.987 | locus YMR205C, strain PFK2, hits give low values 1.01 | locus YMR231W, strain pep5, hits give low values 0.969 | locus YNL071W, strain lat1, hits give low values 0.998 | locus YNL209W, strain ssb2, hits give low values 1 | locus YNL248C, strain rpa49, hits give low values 0.961 | locus YNL322C, strain KRE1 (second series), hits give low values 1.01 | locus YNR049C, strain mso1, hits give low values 0.989 | locus YOR001W, strain rrp6, hits give low values 0.953 | locus YOR070C, strain gyp1, hits give low values 1.06 | locus YOR080W, strain dia2, hits give low values 0.98 | locus YOR083W, strain WHI5, hits give low values 1.03 | locus YOR106W, strain vam3, hits give low values 1.01 | locus YOR265W, strain rbl2, hits give low values 0.992 | locus YOR270C, strain vph1, hits give low values 0.958 | locus YOR290C, strain snf2, hits give low values 1.12 | locus YPL051W, strain arl3, hits give low values 0.981 | locus YPL078C, strain atp4, hits give low values 1.03 | locus YPL106C, strain sse1, hits give low values 1.01 | locus YPL240C, strain hsp82, hits give low values 0.989
